Compound activity (PubChem)
L3MBTL1 inh: L3MBTL1 (human) inhibition. Q9Y468. AlphaScreen L3MBTL1–H3K9me1 peptide binding. Potency, µM (titrated, usually from 57.1 µM), inactives show at the top dose activity, negative = inhibition, most hits filed as inhibitors. 230,000 compounds, 0.66% hits; further: on the % scale 0 is the no-effect control and ±100 the full control effect; nearly all actives have a fitted effect of over 60% in size
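AlphaScreen assay: L3MBTL1 (50 nM final) was preincubated 30 min at room temperature with biotinylated H3(1-15)K9me1 peptide (75 nM final), then 30 min with library compounds; streptavidin donor and nickel chelate acceptor beads (10 ug/mL final) added, 30 min dark.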
Sfp inh: blocks B. subtilis Sfp PPTase activity; Biochemical Sfp PPTase activity, qHTS; Potency, µM, for the others: largest response in the series, negative = inhibition, actives largely listed as inhibitors; 310,000 compounds, 3.5% hits; Q9F4F7; AID 1490;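 further: the enzyme is Sfp with the accession as filed and its product quenches rhodamine fluorescence; 0% = enzyme reaction without inhibitor and -100% = no enzyme wells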
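With Hepes-Na pH 7.6 buffer containing 10 mM MgCl2, Sfp (15 nM) modified BHQ-2-YbbR (12.5 uM) using rhodamine-CoA (5 uM). Two reads 30 minutes apart at 525/598 nm yielded each well's rate.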
JMJD2A Tudor: JMJD2A Tudor domain (human) inhibition; O75164; AlphaScreen JMJD2A-Tudor / H3K4me3 peptide binding; Potency, µM (highest dose often 114 µM), for inactives: at the highest dose activity change, negative = inhibition, most hits filed as inhibitors; 390,000 compounds, 4.4% hits; further: on the % scale 0 is the no-effect control and ±100 the full control effect; nearly all actives have a fitted effect of over 50% in size
G9a inh: blocks human histone lysine methyltransferase G9a; Q96KQ7; G9a H3K9 monomethylation, AlphaScreen, 2 h; Potency, µM (titrated, usually from 102 µM), for inactives: at the highest dose activity, negative = inhibition, usual class: inhibitors; 350,000 compounds, 8.8% hits; further: on the % scale 0 is the no-effect control and ±100 the full control effect; nearly all actives have a fitted effect of over 75% in size
Target sequence (Q96KQ7 913-1193 limits assumed): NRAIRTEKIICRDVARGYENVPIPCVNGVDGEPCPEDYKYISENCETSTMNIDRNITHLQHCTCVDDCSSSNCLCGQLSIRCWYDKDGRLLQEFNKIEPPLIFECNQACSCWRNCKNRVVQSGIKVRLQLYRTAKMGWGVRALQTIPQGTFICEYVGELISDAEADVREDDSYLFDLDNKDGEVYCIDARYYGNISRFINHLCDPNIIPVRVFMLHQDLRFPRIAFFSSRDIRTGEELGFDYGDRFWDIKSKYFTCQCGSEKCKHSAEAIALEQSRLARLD
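AlphaScreen read-out: biotin-H3K9 peptide (500 nM) methylation by 20 nM enzyme with 20 uM SAM, 2 h at room temperature after 15 min compound preincubation; anti-monomethyl H3K9 antibody plus donor/acceptor beads, 10 min dark.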
HP1b chromo inh: blocks HP1-beta chromodomain binding to methylated histone tails; Potency, µM (doses to about 114 µM), inactives show top-dose activity change, negative = inhibition, actives largely listed as inhibitors; AID 540317; 390,000 compounds, 0.56% hits; AlphaScreen HP1-beta / biotin-H3K9me3 peptide binding; P83916; further: nearly all actives have a fitted effect of over 70% in size
Target sequence (P83916 whole entry, looked up): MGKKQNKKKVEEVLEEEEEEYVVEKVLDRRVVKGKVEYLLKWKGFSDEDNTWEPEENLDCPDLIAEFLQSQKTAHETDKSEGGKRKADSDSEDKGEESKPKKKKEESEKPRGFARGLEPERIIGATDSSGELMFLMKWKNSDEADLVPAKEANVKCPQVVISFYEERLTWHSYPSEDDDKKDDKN
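HP1-beta protein (50 nM final) preincubated 30 min at room temperature with biotinylated H3(1-18)K9me3 peptide (50 nM) in PBS pH 7.4, 0.01% Tween-20, then compound added for 30 min. AlphaScreen streptavidin donor/nickel chelate acceptor beads (10 ug/mL final), 30 min dark, luminescence read.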
BAZ2B block: blocks human BAZ2B; Potency, µM (series often up to 114 µM), without a hit: top-dose activity change, negative = inhibition, actives largely listed as inhibitors; 360,000 compounds, 4.4% hits; AlphaScreen BAZ2B-H3K14Ac peptide displacement; Q9UIF8; further: on the % scale 0 is the no-effect control and ±100 the full control effect; nearly all actives have a fitted effect of over 60% in size
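AlphaScreen displacement: compounds (up to 110uM) incubated 30 min at room temperature with a preformed 50 nM BAZ2B/50 nM biotinylated H3K14Ac peptide complex in PBS pH 7.4 with Tween-20. Donor and acceptor beads at 10 ug/mL final added, 20 min light-protected before reading.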
Active calls of the source: *; [ ] = dose if it differs, or a comment. Hits are enriched below; roughly 12% of the tested compounds scored in any of these assays. The call rests on the fitted dose curve; in most records, active means well fitted curve in the direction sought with a large enough effect; inconclusive means small, poorly fitted or top-dose-only effect, or another doubt; inactive means no such curve, though single readings can be large; an effect the other way counts as inactive or inconclusive. Potency means the concentration at half of the fitted maximal effect.

Screening O=c1cc(N=Nc2ccc(Cl)cc2)[nH]c(=O)[nH]1 returned L3MBTL1 inh 7.8%, Sfp inh -27.0%, JMJD2A Tudor -7.0%, G9a inh 44.7µM*, HP1b chromo inh 22.9% and BAZ2B block 1.7%.
`Cc1cc2c(n1-c1ccc(C(=O)NCc3cccc(Br)c3)cc1)CCC(C)C2` (centres undefined) gave JMJD2A Tudor -30.7%, G9a inh inconclusive, HP1b chromo inh 15.9% and BAZ2B block inconclusive.
COc1ccc(-c2noc(-c3ccc(NC4CCCC4)c([N+](=O)[O-])c3)n2)cc1 was read as JMJD2A Tudor -7.9%, G9a inh inconclusive, HP1b chromo inh 57.5% and BAZ2B block -31.6%.
`Cc1c(C)n(Cc2ccc(F)cc2)c2ccc(C(=O)Nc3ccc(Cl)cc3)cc12` gave JMJD2A Tudor -13.6%, G9a inh 2.0%[59 µM], HP1b chromo inh 41.4% and BAZ2B block 2.8%.
For CC1CCN(C(=O)CN2CCSc3ccc(S(=O)(=O)N(C)C)cc32)CC1 the results were JMJD2A Tudor -14.1%, G9a inh -1.3%[59 µM], HP1b chromo inh 25.8%[57 µM] and BAZ2B block -11.1%.
Screening COC(=O)c1ccc2c(=O)n(Cc3ccco3)c(SCC(=O)Nc3cc(C)on3)nc2c1 returned L3MBTL1 inh 3.7%[11.4 µM], Sfp inh inconclusive, JMJD2A Tudor -21.8%, G9a inh -32.1%, HP1b chromo inh 34.3% and BAZ2B block -29.9%.
For O=C(NCc1ccc2c(c1)CCN2C(=O)c1ccccc1)c1ccco1 the results were JMJD2A Tudor -5.0%, G9a inh 4.2%[59 µM], HP1b chromo inh 23.1% and BAZ2B block -3.1%.
`O=c1oc2ccccc2nc1/C=C(\O)c1ccc(Br)cc1` gave Sfp inh 56.2µM*, JMJD2A Tudor -14.7%, HP1b chromo inh 33.5% and BAZ2B block 5.8%.
Screening O=C(CSc1cn(CC(=O)N2CCCCC2)c2ccccc12)NCc1ccccc1 returned JMJD2A Tudor -8.1%, G9a inh -36.9%[59 µM], HP1b chromo inh 34.6% and BAZ2B block -17.0%.
Cc1ccc(N2C(=O)CS/C2=C(\C(Cl)=C(Cl)Cl)[N+](=O)[O-])cc1 was read as Sfp inh -28.0%, JMJD2A Tudor 39.8µM*, G9a inh 20µM*, HP1b chromo inh inconclusive and BAZ2B block 44.7µM*.
For CCCC(=O)NC(=S)Nc1ccc(N2CCN(C(=O)c3cccs3)CC2)cc1 the results were L3MBTL1 inh -4.1%, Sfp inh 11.5%, JMJD2A Tudor -26.8%, G9a inh 39.8µM*, HP1b chromo inh 4.2% and BAZ2B block inconclusive.
`Cc1cc(C)c(S(=O)(=O)N2CCN(C(=O)N(C)C)CC2)c(C)c1` gave L3MBTL1 inh 6.8%, Sfp inh 7.08µM*, JMJD2A Tudor 7.7%, HP1b chromo inh 0.5% and BAZ2B block inconclusive.
`CC(=O)c1ccc2c3c(ccc(O)c13)CC2` gave L3MBTL1 inh inconclusive, Sfp inh -10.3%, JMJD2A Tudor 44.7µM*, G9a inh 44.7µM*, HP1b chromo inh inconclusive and BAZ2B block 35.5µM*.
`C[N+](C)(C)CCCCCCC(=O)/C=N/O` gave L3MBTL1 inh 2.5%, Sfp inh 1.0%, JMJD2A Tudor inconclusive, G9a inh inconclusive, HP1b chromo inh 4.4% and BAZ2B block -39.0%.
For Cc1ccc(Nc2nc(-c3sc(NC(=O)c4ccc([N+](=O)[O-])cc4)nc3C)cs2)cc1 the results were L3MBTL1 inh -10.3%, Sfp inh 5.9% and BAZ2B block 44.7µM*.
Screening CCNc1nc(NC(N)=S)nc(NC(C)(C)C)n1 returned L3MBTL1 inh 2.1%, Sfp inh 31.6µM*, JMJD2A Tudor -5.1%, G9a inh 3.55µM*, HP1b chromo inh inconclusive and BAZ2B block 0.9%.
For COC(=O)c1sccc1S(=O)(=O)N(CC(=O)NCc1ccccc1)c1ccc(C)c(C)c1 the results were JMJD2A Tudor -8.0%, G9a inh 23.2%[59 µM], HP1b chromo inh 22.6% and BAZ2B block -1.5%.
Screening COc1ccc(C2Nc3ccccc3C(=O)N2c2ccc(F)cc2)cc1COc1ccc(NC(C)=O)cc1 (centres undefined) returned JMJD2A Tudor -2.3%[57.1 µM] and HP1b chromo inh 12.2%[57 µM].
Screening COc1cccc(NC(=O)CC2Nc3cc(C)c(C)cc3NC2=O)c1 (centres undefined) returned JMJD2A Tudor inconclusive, G9a inh -49.1%[59 µM], HP1b chromo inh -14.6% and BAZ2B block inconclusive.
Screening CCOc1ccc(NCc2nc3ccccc3n2CCOc2ccccc2)cc1 returned L3MBTL1 inh inconclusive, Sfp inh -1.6%, JMJD2A Tudor 17.8µM*, G9a inh 31.6µM*, HP1b chromo inh -74.0% and BAZ2B block 11.2µM*.
For O=C1c2ccccc2C(Nc2cccnc2)N1Cc1ccccc1 (centres undefined) the results were Sfp inh 9.7%, JMJD2A Tudor -13.6%, G9a inh 25.1µM*, HP1b chromo inh 17.4% and BAZ2B block inconclusive.
Screening CCCN1CNc2c(c(=O)[nH]c(=S)n2CCC(C)(C)C)C1 returned JMJD2A Tudor -5.4% and HP1b chromo inh 15.0%.
Screening CC(=O)c1cccc(NC(=O)c2ccc3c(c2)N(Cc2ccc(C)cc2)CCS3)c1 returned JMJD2A Tudor -14.6%, G9a inh -0.2%[59 µM], HP1b chromo inh 32.0% and BAZ2B block -2.3%.
Screening CC(C)Oc1ccc(CCc2nnc(SC(C)C(=O)O)n2-c2ccccc2)cc1 (centres undefined) returned L3MBTL1 inh 4.5%, Sfp inh 12.4%, JMJD2A Tudor 56.2µM*, HP1b chromo inh 25.8%[57 µM] and BAZ2B block 1.6%.
CCN(c1cccc(C)c1)S(=O)(=O)c1cc(Br)cc2c1N(C(C)=O)C(C)C2 (centres undefined) was read as JMJD2A Tudor -17.4%, G9a inh -19.6%[59 µM], HP1b chromo inh 21.3% and BAZ2B block -10.5%.
For CC(C)c1ccc(NC2CCCN(C(=O)c3ccccc3-c3ncc[nH]3)C2)cc1 (centres undefined) the results were Sfp inh 0.9%, JMJD2A Tudor inconclusive, G9a inh 44.7µM*, HP1b chromo inh -0.3% and BAZ2B block 56.2µM*.
For CC(C)c1ccc(N2C(=O)/C(=C/N(C)C)SC2=S)cc1 the results were Sfp inh 27.8%, JMJD2A Tudor 44.7µM*, G9a inh 50.1µM*, HP1b chromo inh inconclusive and BAZ2B block 44.7µM*.
`Cc1cc(-c2n[nH]c(=S)n2/N=C/c2ccc(Cl)c([N+](=O)[O-])c2)n[nH]1` gave L3MBTL1 inh -2.4%, Sfp inh inconclusive, JMJD2A Tudor 39.8µM*, G9a inh 1.41µM*, HP1b chromo inh -23.8% and BAZ2B block inconclusive.
For CCOc1ccccc1CNS(=O)(=O)c1ccc2c(c1)CCCN2C(C)=O the results were JMJD2A Tudor 4.8%, G9a inh 13.9%[59 µM], HP1b chromo inh 34.0%[57 µM] and BAZ2B block 3.9%.
